Potency and affinity values are given separately. Calls of active or inactive are those of the source.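 The calls were made as follows: active = fitted half-maximal dose no more than twice the top valid tested dose, for compounds that lower signal; inconclusive = fit invalid, or curve flat with activity between -70 and -30; inactive = potency past limit, curve flat within ±30, or signal increasing.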
The molecules below were run against NAD-dependent protein deacylase sirtuin-5, mitochondrial (Homo sapiens) (UniProt Q9NXA8) (assay: SIRT5 deacylase inhibitors, dose response, biochemical, fluorescence imaging, cherry-pick, set 6 (AID 720597;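 also: lower AMC signal can also come from blocking the trypsin step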)). Conditions: Purified SirT5, succinyl-peptide-AMC/trypsin fluorescence; series mostly up to 15 µM.
Chain of NAD-dependent protein deacylase sirtuin-5, mitochondrial (Homo sapiens) (Q9NXA8 whole entry, looked up): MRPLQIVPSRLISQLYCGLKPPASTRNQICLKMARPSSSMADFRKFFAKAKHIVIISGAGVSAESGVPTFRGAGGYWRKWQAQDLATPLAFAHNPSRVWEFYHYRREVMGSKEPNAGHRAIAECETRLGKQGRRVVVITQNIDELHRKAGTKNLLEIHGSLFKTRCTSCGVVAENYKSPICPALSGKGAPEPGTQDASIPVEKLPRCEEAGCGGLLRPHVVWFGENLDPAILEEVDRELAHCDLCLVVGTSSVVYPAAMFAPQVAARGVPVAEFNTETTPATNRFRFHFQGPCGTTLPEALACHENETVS

outcome, inactive:
COc1cccc(S(=O)(=O)N(C)C[C@@H]2Oc3cc(C4=CCCCC4)ccc3S(=O)(=O)N([C@@H](C)CO)C[C@@H]2C)c1, C[C@H](O)C#Cc1ccc2c(c1)O[C@H](CN(C)Cc1ccc(-c3ccccc3)cc1)[C@@H](C)CN([C@H](C)CO)S2(=O)=O, COc1ccc(S(=O)(=O)N(C)C[C@H]2OCCCC[C@@H](C)Oc3ccc(NS(=O)(=O)c4ccc(Cl)cc4)cc3C(=O)N([C@H](C)CO)C[C@H]2C)cc1, C[C@H]1CN([C@@H](C)CO)C(=O)c2cccc(NC(=O)c3nc4ccccc4s3)c2O[C@H]1CN(C)Cc1ccc(C(F)(F)F)cc1, Cn1cnc(CCNC(=O)C[C@@H]2CC[C@@H]3[C@H](COC[C@H](O)CN3C(=O)C3CCCC3)O2)c1, C[C@H]1CN([C@@H](C)CO)S(=O)(=O)c2ccc(/C=C/c3ccccc3)cc2O[C@H]1CN(C)Cc1ccccc1, Cc1ccc(NC(=O)C2CC(=O)n3ncnc3N2)cc1 (stereo unspecified), C[C@@H]1CN([C@H](C)CO)S(=O)(=O)c2ccc(C#CC3CC3)cc2O[C@H]1CN(C)Cc1ccccc1F, COc1ccc(S(=O)(=O)Nc2ccc3c(c2)C(=O)N([C@@H](C)CO)C[C@@H](C)[C@@H](CN(C)Cc2ccc(C(F)(F)F)cc2)OCCCC[C@@H](C)O3)cc1, CO[C@H]1CN(C)C(=O)c2cc(NC(=O)c3ccccc3F)ccc2OC[C@@H](C)NC[C@@H]1C, COc1ccc(S(=O)(=O)Nc2ccc3c(c2)C(=O)N([C@@H](C)CO)C[C@@H](C)[C@H](CN(C)Cc2ccc(C(F)(F)F)cc2)OCCCC[C@H](C)O3)cc1

From PubChem BioAssay AID720597 (Broad Institute, 2013)
